± gives the standard deviation of the averaged measurements. Over roughly 33,000 sequences, “E-score (rank enrichment, -0.5 to 0.5)” has its median near -0.0075; the highest 2% begin near 0.23. Many of the other results were omitted from the sample, so the highest values are more common in it than they were.
What follows are sequences tested on WT Max(13-93) synthetic (M65Nle) (assay: PBM 8-mer E-score (E-score (rank enrichment, -0.5 to 0.5)); higher = stronger preferential binding).
Experimental: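 Protein binding microarray (universal PBM chip covering all 10-mers in fixed probe flanks) with chemically synthesized human Max(13-93) bHLH-LZ analogs (not full-length Max) bearing noncanonical residues (hArg, Tha, Aib, Nle at 65) and aromatic Cys staples. Read-out per 8-mer (and its reverse complement): E-score (rank-based enrichment, -0.5 to 0.5) and Z-score of median probe intensity.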

Sequence | PBM 8-mer E-score
AACCCCAT | 0.00208 ± 0.027
GAGATCAA | 0.0454 ± 0.094
CGCTGCAG | -0.19 ± 0.18
ACAACCCC | 0.257 ± 0.052
TAACAAAA | 0.166 ± 0.0052
CCAGCATA | 0.0104 ± 0.015
GAATAAAA | 0.184 ± 0.097
ACGGGGTC | -0.061 ± 0.014
GGCAAGAA | 0.127 ± 0.016
GTGATAAA | 0.143 ± 0.05
GTGGACAA | 0.236 ± 0.0099
GTTTGATA | 0.157 ± 0.13
CGAGATGA | -0.159 ± 0.091
AATTCCCC | 0.0165 ± 0.05
CAGCATGG | 0.331 ± 0.028
GTCTAGGA | -0.0888 ± 0.0088
CTGCATAA | 0.0963 ± 0.024
ATGATAAC | 0.206 ± 0.023
AGATGCGG | -0.0543 ± 0.14
ACTCGGTA | -0.0471 ± 0.064
AAAGCGGT | 0.0199 ± 0.011
GCCATACA | 0.0396 ± 0.039
CCGCGTGA | 0.172 ± 0.0086
CAACACGC | 0.195 ± 0.0099
CATGTGTA | 0.357 ± 0.029

Sequence | PBM 8-mer E-score
ATACGTGA | -0.00216 ± 0.0077
CCATGGGG | -0.138 ± 0.011
CAGCGGGA | -0.165 ± 0.016
ATAAAACA | 0.24 ± 0.0041
CATGTGCA | 0.321 ± 0.025
AAAACAAG | 0.122 ± 0.18
AGTGTTTA | 0.0808 ± 0.099
CGAATCTA | -0.0418 ± 0.067
ATAAAGCG | 0.106 ± 0.045
AATATGTA | 0.138 ± 0.069
CATATGCG | 0.252 ± 0.015
CGCTAAGC | -0.187 ± 0.092
AATGCGTA | 0.0374 ± 0.047
CCGTTAGC | -0.112 ± 0.12
AATGTATC | 0.168 ± 0.036
AATAATAA | 0.242 ± 0.013
GCCGAAGC | -0.212 ± 0.034
CTAAGGAG | -0.143 ± 0.011
TATAATCA | 0.257 ± 0.014
CACCTAAC | -0.189 ± 0.12
CTTCACCC | 0.151 ± 0.046
AATGGTCT | -0.085 ± 0.06
GGATGTTA | 0.0759 ± 0.064
GATATTAA | 0.029 ± 0.025
CCAAGGCG | -0.191 ± 0.077

Sequence | PBM 8-mer E-score
GAATGTTA | 0.158 ± 0.079
ACATATCA | 0.252 ± 0.013
GCAATGGC | 0.0112 ± 0.019
ATGTGTGA | 0.18 ± 0.12
ATATTAAT | 0.274 ± 0.059
AAGTATAC | 0.246 ± 0.014
ACAAAATA | 0.209 ± 0.054
TAAAATAA | 0.15 ± 0.0044
CTCTAATC | -0.0502 ± 0.086
CAAGCATC | 0.00917 ± 0.063
ACCCGCCC | 0.0569 ± 0.092
ATAGAGAT | 0.0666 ± 0.018
CCATGATC | -0.0246 ± 0.092
AGATTTAC | 0.119 ± 0.041
CAGTTACG | -0.0592 ± 0.044
AGCTCTCA | -0.0708 ± 0.13
ATCATGAA | 0.0859 ± 0.037
CTGATGTA | 0.0268 ± 0.064
AAATCGCT | -0.0979 ± 0.047
TCGGTAAA | 0.0761 ± 0.071
CAGAGTGC | -0.201 ± 0.058
AGGGAATC | -0.0163 ± 0.031
AAACATGC | 0.248 ± 0.021
CTAGGTCC | -0.172 ± 0.12
AATGCTGG | 0.0745 ± 0.034

Sequence | PBM 8-mer E-score
CGTGGAAA | 0.267 ± 0.071
AAGTATAA | 0.225 ± 0.069
CACAGGTA | 0.11 ± 0.061
TAAAAAAA | 0.123 ± 0.0092
AAATGGTA | 0.253 ± 0.056
ATCACATG | 0.37 ± 0.017
AACCATTC | 0.0337 ± 0.04
AATGTGCC | -0.0182 ± 0.064
AACGTGCG | 0.188 ± 0.037
TTTATAAA | 0.176 ± 0.057
AGGTCTTG | -0.116 ± 0.084
AACATGTT | 0.137 ± 0.042
CATTGTAA | 0.134 ± 0.067
AATAAAAT | 0.144 ± 0.068
ACGCGCGT | 0.246 ± 0.012
ACCCCCCG | -0.2 ± 0.1
CTCCTAAC | 0.24 ± 0.12
AGGTGTTC | 0.0938 ± 0.013
AATCATTA | 0.223 ± 0.072
ATATGACC | -0.0408 ± 0.015
CGACCTTA | -0.135 ± 0.088
AAGGCCCA | -0.0696 ± 0.03
GACCTTAC | -0.127 ± 0.056
GGAATAAA | 0.0114 ± 0.13
CCAAAACC | 0.0915 ± 0.13

Sequence | PBM 8-mer E-score
TGTAAGAA | 0.12121 ± 1.4e-05
CAAAACCC | 0.138 ± 0.027
GTACGCAA | -0.00199 ± 0.077
AAGCACGT | 0.367 ± 0.028
ATGTGAGA | 0.231 ± 0.13
CGCACCCA | 0.0267 ± 0.1
AATACCAT | 0.239 ± 0.0086
ACAACCCT | -0.0273 ± 0.068
CTTGCGTA | 0.0635 ± 0.052
GACGACAA | 0.0432 ± 0.014
AACACGTC | 0.0692 ± 0.09
ACCAGAAA | 0.0691 ± 0.0064
CCAATGGC | -0.126 ± 0.23
CCACGTGC | 0.488 ± 0.0054
ACGTGATC | 0.365 ± 0.03
AGTCGGTC | -0.181 ± 0.0094
GAAGGAGC | -0.0442 ± 0.0094
AATCCAAC | 0.0162 ± 0.14
ACGTTAGG | 0.107 ± 0.099
CGCGTGCA | 0.285 ± 0.03
ATTTGTGC | 0.0791 ± 0.13
ACTGAGAC | -0.109 ± 0.043
TAAGGTAA | 0.156 ± 0.086
ACCGAAGC | -0.0719 ± 0.043
ACTGATCG | -0.106 ± 0.045

Sequence | PBM 8-mer E-score
ATCGTGAC | -0.123 ± 0.014
ACCCAGAG | -0.0559 ± 0.026
AAATGACC | 0.0445 ± 0.18
CCGATTAG | 0.0704 ± 0.0021
AGCGTGCG | 0.0436 ± 0.017
GAAGTAGA | 0.0186 ± 0.0018
CTATATTA | 0.221 ± 0.015
TGCTGTAA | 0.00145 ± 0.0042
GCACATCC | -0.00788 ± 0.08
AATGTGTG | 0.267 ± 0.05
AAGATATA | 0.253 ± 0.046
AACTCCGG | -0.0587 ± 0.069
CCATGTGC | 0.389 ± 0.0074
GAATACGC | 0.0909 ± 0.01
ATATATAA | 0.246 ± 0.086
CTACATTC | 0.0193 ± 0.054
CCCCTTAG | -0.25 ± 0.047
CTTCTCCC | 0.0392 ± 0.039
GTAGAGAC | -0.0752 ± 0.086
CGAGCGAG | 0.0998 ± 0.018
AATTTATA | 0.301 ± 0.057
AAGATAAC | 0.266 ± 0.045
AGCATGTG | 0.295 ± 0.0053
CCTAAACG | -0.145 ± 0.043
CACCCTTA | 0.118 ± 0.056

Sequence | PBM 8-mer E-score
GACACCGC | -0.206 ± 0.08
CGTAGGCA | -0.0828 ± 0.077
GATCTCGA | -0.159 ± 0.022
CACGAGGA | 0.217 ± 0.02
AATACAAG | 0.148 ± 0.0056
CCGACCCG | -0.101 ± 0.18
GTGGTTTA | 0.179 ± 0.053
ACGTGGGA | 0.302 ± 0.039
ATCCGTAG | -0.21 ± 0.046
ATGTAATG | 0.16 ± 0.079
TCGCTGCA | -0.149 ± 0.09
TATGCATA | 0.181 ± 0.037
ACTAGGTA | 0.102 ± 0.04
AGTGCCCC | -0.0153 ± 0.009
CGCAGCCA | -0.117 ± 0.093
CAGCATAC | 0.0204 ± 0.073
TATATTCA | 0.151 ± 0.15
GCCTCCCA | -0.155 ± 0.12
ATAGACAA | 0.1094 ± 0.00018
ATGTTATA | 0.235 ± 0.069
ATGTGTTC | 0.106 ± 0.0063
GCACACGC | 0.284 ± 0.051

Reference: the supplement of paper PMC12636033
